For five molecules, composite z-score, composite Z-score and z-score results are on record in PubChem BioAssay.

Assay [1] concerns the target Albumin (Bos taurus) (UniProt P02769). Briefly: bovine serum albumin binders on microarray, profiling panel, artefact control for SMM control protein annotation, biochemical, small-molecule microarray, Alexa647 label, 635/667 nm fluorescence (AID 1118).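 Also: score merges 667 nm emission intensity and signal-to-noise per printed compound spot.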 Particulars: BSA-A647 binding, fluorescence 635 nm, higher = more signal.
The nature of assay [2]: small-molecule microarray binders of probe aXIP, primary screen, biochemical, NeuroSMM set, 635/667 nm fluorescence (AID 1119).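 Also: probe is the protein aXip251-270 applied at 1 µg/mL to compound-printed slides; binding of probe to printed compounds measured as 667 nm fluorescence plus signal to noise.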 Particulars: higher = more signal, called active from +8 up or from −8 down.
The nature of assay [3]: small-molecule binders of probe aNOTCH3, primary screen, biochemical, small-molecule microarray, 635/667 nm fluorescence (AID 1120).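 Also: probe is a biotin-tagged antibody raised against NOTCH3 rather than NOTCH3 protein; score merges spot fluorescence near 667 nm with spot signal to noise.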 The settings on record: higher = more signal.
A short description of assay [4]: small-molecule binders of probe aNOTCH2, primary screen, biochemical, small-molecule microarray, 635/667 nm fluorescence (AID 1121).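 Also: score merges feature fluorescence read at 667 nm with its signal to noise.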 Particulars: higher = more signal.
Assay [5] deals with Carbonic anhydrase 2 (Homo sapiens) (UniProt P00918). In words: CAII small-molecule binders, profiling panel, biochemical, small-molecule microarray, Alexa647-labelled CAII (AID 1122). The settings on record: CAII-A647 binding fluorescence, higher = more signal.
Assay [6] is described as follows: COS7 lysate on small-molecule microarray, probe aHis, 635 nm (AID 1123).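 Also: z-score combines 667nm fluorescence intensity with signal-to-noise per printed compound spot.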 The settings on record: COS7 cell lysate, fluorescence, higher = more signal.
Assay [7] can be described thus: compound binding in COS7 lysate, probe aLAP1, primary screen, cell lysate, small-molecule microarray (AID 1124).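 Also: lysate comes from COS7 cells expressing LAP1 and is applied at 0.3 µg/mL; score merges spot fluorescence near 667 nm with signal-to-noise over triplicate slides.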 The settings on record: probe aLAP1, fluorescence, higher = more signal.
The subject of assay [8] is Sam68 (KHDRBS1). In words: Sam68 small-molecule binders, primary screen, biochemical, small-molecule microarray, 635 nm fluorescence (AID 1125).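 Also: score merges 667 nm channel intensity with signal to noise over triplicate slides.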 Particulars: small-molecule microarray binding, higher = more signal.
In assay [9] the test system is Chordin-like protein 2 (CHRDL2). Briefly: CHRDL2 small-molecule binders, primary screen, biochemical, small-molecule microarray, 635 nm fluorescence (AID 1126).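 Also: printed compound slides probed with Chrdl2 protein at 4 µg/mL for 1 h at 4 C; score merges 667 nm emission intensity with signal to noise over three replicate slides.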 Particulars: small-molecule microarray binding, fluorescence 635 nm; higher = more signal.
For assay [10], the target named is Concanavalin-A (Canavalia ensiformis) (UniProt P02866). Briefly: ConA small-molecule binders, primary screen, artefact control for SMM control protein annotation, biochemical, small-molecule microarray, Alexa647 label, 635 nm (AID 1127).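 Also: z combines 667 nm emission intensity with signal-to-noise across three replicate slides.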 The settings on record: ConA-A647 binding fluorescence, higher = more signal.
Chain of Concanavalin-A (Canavalia ensiformis) (P02866 whole entry, looked up): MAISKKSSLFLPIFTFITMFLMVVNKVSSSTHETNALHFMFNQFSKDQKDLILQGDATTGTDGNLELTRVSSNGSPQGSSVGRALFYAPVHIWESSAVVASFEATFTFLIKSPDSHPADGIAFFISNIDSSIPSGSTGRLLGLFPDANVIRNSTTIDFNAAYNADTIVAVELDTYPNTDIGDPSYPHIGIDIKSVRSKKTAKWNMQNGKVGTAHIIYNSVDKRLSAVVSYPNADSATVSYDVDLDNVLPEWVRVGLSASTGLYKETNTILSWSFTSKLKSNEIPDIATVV
A short description of assay [11]: anti-His antibody binders, primary screen, artefact control for SMM control protein annotation, biochemical, small-molecule microarray, 635 nm fluorescence (AID 1128).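 Also: score merges feature fluorescence with signal-to-noise for each printed compound spot.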 The settings on record: anti-His Alexa647 antibody binding, higher = more signal.
In assay [12] the test system is Human papillomavirus type 1a E7 protein (residues 1-88). In words: HPV1a E7 small-molecule binders, primary screen, biochemical, small-molecule microarray, residues 1-88, 635 nm (AID 1129). Particulars: small-molecule microarray binding, fluorescence 635 nm; higher = more signal.
Assay [13] deals with Focal adhesion kinase 1 (Homo sapiens) (UniProt Q05397). In words: small-molecule microarray binders of FAK, primary screen, biochemical, 635/667 nm fluorescence, BSA, DTT (AID 1130).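 Also: composite of spot emission at 667 nm and signal to noise over triplicate slides.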 Particulars: PTK2 binding, 635 nm fluorescence, higher = more signal.
Chain of Focal adhesion kinase 1 (Homo sapiens) (Q05397 whole entry, looked up): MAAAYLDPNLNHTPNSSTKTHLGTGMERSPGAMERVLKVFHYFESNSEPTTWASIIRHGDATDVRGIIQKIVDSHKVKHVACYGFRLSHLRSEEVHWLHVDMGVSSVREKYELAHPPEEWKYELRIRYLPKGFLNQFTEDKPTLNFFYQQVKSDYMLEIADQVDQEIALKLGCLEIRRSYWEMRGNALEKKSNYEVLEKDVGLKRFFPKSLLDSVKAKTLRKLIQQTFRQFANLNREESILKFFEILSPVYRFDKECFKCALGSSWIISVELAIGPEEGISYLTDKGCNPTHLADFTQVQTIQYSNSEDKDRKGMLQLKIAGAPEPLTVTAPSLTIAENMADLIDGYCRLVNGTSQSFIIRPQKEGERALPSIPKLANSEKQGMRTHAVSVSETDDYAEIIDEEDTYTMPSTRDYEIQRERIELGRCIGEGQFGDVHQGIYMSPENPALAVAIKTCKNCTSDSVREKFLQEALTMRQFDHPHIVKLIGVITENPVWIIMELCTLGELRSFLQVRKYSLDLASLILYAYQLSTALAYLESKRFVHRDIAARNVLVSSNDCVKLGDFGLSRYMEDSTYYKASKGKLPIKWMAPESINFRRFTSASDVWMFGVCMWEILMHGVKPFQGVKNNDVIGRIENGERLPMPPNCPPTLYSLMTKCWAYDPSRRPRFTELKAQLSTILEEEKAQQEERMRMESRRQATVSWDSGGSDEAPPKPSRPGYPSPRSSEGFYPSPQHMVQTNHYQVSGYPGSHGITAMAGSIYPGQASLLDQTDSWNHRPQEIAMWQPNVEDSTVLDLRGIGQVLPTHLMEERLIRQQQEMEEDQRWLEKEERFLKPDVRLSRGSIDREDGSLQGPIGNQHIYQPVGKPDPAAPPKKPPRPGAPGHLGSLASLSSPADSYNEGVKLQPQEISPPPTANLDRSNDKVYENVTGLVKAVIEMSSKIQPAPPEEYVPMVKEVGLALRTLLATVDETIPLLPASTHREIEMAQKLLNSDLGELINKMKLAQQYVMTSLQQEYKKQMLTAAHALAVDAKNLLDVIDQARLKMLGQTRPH
Assay [14] deals with Fibrinogen (Alexa647-labelled). In words: fibrinogen binders on compound microarrays, profiling panel, artefact control for SMM control-protein annotation, biochemical, small-molecule microarray, 635/667 nm fluorescence (AID 1131).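 Also: z-score merges 667 nm fluorescence with per-spot signal-to-noise over triplicate slides.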 Particulars: fibrinogen-A647 binding fluorescence, higher = more signal.
Assay [15] addresses Follistatin (Homo sapiens) (UniProt P19883). Briefly: follistatin binders on small-molecule microarrays, primary screen, biochemical, small-molecule microarray, 635/667 nm fluorescence (AID 1132). Particulars: FST binding, 635 nm fluorescence, higher = more signal.
Assay [16] deals with Fibroblast growth factor 2 (Homo sapiens) (UniProt P09038). Briefly: FGF2 binders on small-molecule microarrays, primary screen, biochemical, small-molecule microarray, 635/667 nm fluorescence (AID 1133). Particulars: small-molecule microarray binding, FGF2, fluorescence 635/667; higher = more signal.
Chain of Fibroblast growth factor 2 (Homo sapiens) (P09038 whole entry, looked up): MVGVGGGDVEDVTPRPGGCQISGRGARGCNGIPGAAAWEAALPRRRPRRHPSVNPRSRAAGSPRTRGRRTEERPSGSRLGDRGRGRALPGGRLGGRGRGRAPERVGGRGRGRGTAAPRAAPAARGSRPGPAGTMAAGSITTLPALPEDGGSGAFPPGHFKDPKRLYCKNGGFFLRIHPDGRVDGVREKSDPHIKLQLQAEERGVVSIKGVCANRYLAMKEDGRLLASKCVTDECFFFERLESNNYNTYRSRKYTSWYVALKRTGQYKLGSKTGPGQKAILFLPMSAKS
Assay [17] can be described thus: mitochondrial membrane potential change in A549 cells, profiling panel, cell-based, JC-1 fluorescence, basal, 24 h, 100 nL (AID 1138).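 Also: A549 lung adenocarcinoma cells under basal conditions with no added stimulus; test concentration not given here.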 Particulars: higher = more signal.
Assay [18] concerns Lefty1. Briefly: Lefty1 binders on small-molecule microarrays, primary screen, biochemical, small-molecule microarray, 635/667 nm fluorescence (AID 1139). Particulars: small-molecule microarray binding, fluorescence 635/667; higher = more signal.
Assay [19] relates to wheat germ agglutinin (Triticum aestivum), Alexa647-labelled. In words: wheat germ agglutinin binders on compound microarrays, profiling panel, artefact control for SMM control-protein annotation, biochemical, small-molecule microarray, 635/667 nm fluorescence (AID 1140).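 Also: score merges 667 nm feature emission with signal to noise over triplicate slides.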 Particulars: WGA-A647 binding, 635 nm fluorescence, higher = more signal.
In assay [20] the target is Luciferin 4-monooxygenase (Photinus pyralis) (UniProt P08659). Briefly: firefly luciferase enzyme inhibitors, primary screen, biochemical, luminescence, purified enzyme, 2006 set (AID 1141).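 Also: cell-free assay with purified firefly luciferase at 100 ng per well in PBS; test concentration not given here.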 Particulars: SteadyGlo luminescence, 30 min, higher = more signal, called active from +8 up or from −8 down.
Chain of Luciferin 4-monooxygenase (Photinus pyralis) (P08659 whole entry, looked up): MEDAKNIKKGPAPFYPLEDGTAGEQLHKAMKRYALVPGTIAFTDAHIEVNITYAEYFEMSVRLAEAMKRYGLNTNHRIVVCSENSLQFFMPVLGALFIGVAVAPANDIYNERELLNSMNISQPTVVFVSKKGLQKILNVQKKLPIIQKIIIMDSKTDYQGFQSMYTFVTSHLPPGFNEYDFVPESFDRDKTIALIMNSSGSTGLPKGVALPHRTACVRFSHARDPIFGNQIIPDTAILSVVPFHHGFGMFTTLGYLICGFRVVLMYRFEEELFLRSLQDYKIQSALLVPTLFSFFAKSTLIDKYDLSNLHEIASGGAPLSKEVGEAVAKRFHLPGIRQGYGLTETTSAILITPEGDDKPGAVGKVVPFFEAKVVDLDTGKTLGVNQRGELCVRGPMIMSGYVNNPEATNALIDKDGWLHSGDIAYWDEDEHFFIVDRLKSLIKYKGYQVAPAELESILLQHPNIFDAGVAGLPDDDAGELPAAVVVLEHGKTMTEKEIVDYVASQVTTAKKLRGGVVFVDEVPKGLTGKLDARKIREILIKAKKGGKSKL

Activity calls are given as the source filed them.

Chain of Follistatin (Homo sapiens) (P19883 whole entry, looked up): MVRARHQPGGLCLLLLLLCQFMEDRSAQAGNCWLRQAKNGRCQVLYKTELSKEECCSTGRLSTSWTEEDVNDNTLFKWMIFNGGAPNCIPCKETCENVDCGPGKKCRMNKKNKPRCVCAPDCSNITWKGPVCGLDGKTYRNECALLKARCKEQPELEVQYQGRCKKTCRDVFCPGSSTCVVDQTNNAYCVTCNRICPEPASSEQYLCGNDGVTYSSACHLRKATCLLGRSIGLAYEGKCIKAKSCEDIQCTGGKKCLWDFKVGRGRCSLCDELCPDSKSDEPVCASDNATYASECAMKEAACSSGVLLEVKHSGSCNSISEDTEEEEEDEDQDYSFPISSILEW
Chain of Albumin (Bos taurus) (P02769 whole entry, looked up): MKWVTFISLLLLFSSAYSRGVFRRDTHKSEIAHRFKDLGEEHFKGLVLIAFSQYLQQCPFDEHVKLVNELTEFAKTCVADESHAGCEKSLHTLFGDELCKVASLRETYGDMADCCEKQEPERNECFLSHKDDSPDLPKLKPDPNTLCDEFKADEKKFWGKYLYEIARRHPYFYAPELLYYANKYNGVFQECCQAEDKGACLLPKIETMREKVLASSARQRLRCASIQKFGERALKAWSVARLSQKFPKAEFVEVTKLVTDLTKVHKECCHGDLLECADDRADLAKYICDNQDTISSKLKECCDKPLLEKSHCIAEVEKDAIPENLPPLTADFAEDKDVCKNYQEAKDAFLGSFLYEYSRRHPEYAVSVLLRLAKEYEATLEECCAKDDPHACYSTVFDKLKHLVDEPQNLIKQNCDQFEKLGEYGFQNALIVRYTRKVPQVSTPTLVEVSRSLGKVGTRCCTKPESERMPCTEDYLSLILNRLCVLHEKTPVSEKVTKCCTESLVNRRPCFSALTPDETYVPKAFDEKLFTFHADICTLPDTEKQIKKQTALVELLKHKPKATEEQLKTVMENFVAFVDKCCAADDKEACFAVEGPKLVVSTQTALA

In the case of `CC(C)(C)OC(=O)CC[C@@]1(C(=O)NCC(O)CO)N=C(c2ccc(OCCCO)cc2)O[C@@H]1c1ccccc1CN=[N+]=[N-]` (stereo not given in full), the composite z-score in assay [1] was 0.347; in [3] it was 0.0297; in assay [4] it was 0.124; in assay [5] it was 0.836; in [6], 1.34; in [7], 0.398. For the same molecule, the composite z-score in assay [8] came out at 0.941; in assay [9], 0.333; in [10] it was 0.922; in assay [11], 1.41; in assay [12], 0.98; in [13] it was 0.426. Besides, the composite z-score in [14] was 0.91; in [15], 0.716; in assay [16], 0.337; in assay [18] it was -0.0839; in assay [19], 0.299. Moreover, the composite Z-score in assay [2] is -0.0662 (inactive). Besides, the results for the z-score in [17] and in [20] were 0.404 and -1.78 (inactive), respectively.

For the molecule `CCOC(=O)C1=CC[C@@H](c2ccccc2)N(S(=O)(=O)c2ccc(C)cc2)[C@H]1c1ccccc1`, the composite z-score in assay [1] is 0.831; in assay [3], 0.107; in [4], -0.0806; in assay [5] it was 0.453; in assay [6], 0.69; in [7] it was -0.561. The composite z-score is 0.749 in assay [8]; -0.221 in assay [9]; 1.07 in [10]; 0.271 in assay [11]; 1.17 in assay [12]; 0.428 in assay [13]. Further, the composite z-score in assay [14] is 0.915; in assay [15], -0.0842; in [16] it was -0.486; in [18] it was -0.381; in [19], 0.991. In assay [2], the composite Z-score was -0.563 (inactive). Besides, the z-score is 2.45 in assay [17] and 1.16 (inactive) in assay [20].

Turning to `NC(=O)[C@@]1(Cc2ccccc2)COC(c2ccc(OCCCO)cc2)=N1`, the composite z-score in assay [1] was 0.456; in assay [3] it was -0.0647; in assay [4], 0.513; in assay [5], 0.815; in assay [6] it was 2.91; in [7], -0.238. For the same molecule, the composite z-score in assay [8] is -0.442; in [9] it was -0.165; in assay [10] it was -0.978; in [11], 1.19; in assay [12], -0.974; in [13], 0.0264. Besides, the composite z-score in assay [14] was -0.979; in [15] it was -0.0248; in assay [16] it was 0.387; in [18] it was 0.0016; in assay [19] it was 0.523. In [2], the composite Z-score was 0.08 (inactive). For the same molecule, the z-score in assay [17] was -0.244; in assay [20], -4.28 (inactive).

For `CCCC=C(CCC)[C@@H](NS(=O)(=O)c1ccc(C(F)(F)F)cc1)c1ccccc1`, the composite z-score is -0.127 in assay [1]; 0.149 in assay [3]; 0.115 in assay [4]; 0.0051 in [5]; 1.34 in assay [6]; -0.122 in assay [7]. Moreover, the composite z-score in assay [8] was 0.42; in assay [9], -0.732; in assay [10], 0.277; in assay [11] it was 0.294; in assay [12] it was 0.887; in assay [13] it was 0.672. For the same molecule, the composite z-score in assay [14] is 0.698; in assay [15], 0.225; in [16], -0.148; in assay [18] it was -0.141; in assay [19], 0.663. For the same molecule, the composite Z-score in [2] was 0.404 (inactive). For the same molecule, the z-score is -2.69 in assay [17] and 2.72 (inactive) in [20].

With `[N-]=[N+]=Nc1ccccc1C[C@@]1(C(=O)N2CCOCC2)N=C(c2ccc(OCCCO)cc2)O[C@@H]1c1ccccc1`, the composite z-score was 0.847 in [1]; 0.457 in [3]; -0.224 in [4]; 0.544 in assay [5]; 2.59 in assay [6]; -0.235 in assay [7]. Further, the composite z-score in assay [8] is 1.32; in [9] it was -0.209; in [10], 1.11; in assay [11] it was 1.19; in assay [12], 1.19; in assay [13] it was 0.625. The composite z-score in [14] was determined as 0.986; in assay [15], 1.32; in assay [16] it was 1.35; in assay [18], 0.3; in assay [19] it was 0.313. In addition, the composite Z-score in [2] is 0.527 (inactive). The figures for the z-score in assay [17] and in assay [20] were 1.08 and -2.43 (inactive), respectively.
